The whole screen tested about 390,000 compounds, of which about 4,700 (1.2%) were called active. Roughly 4% stayed inconclusive and do not appear here. The call rests on the fitted dose curve; in most records, active means well fitted inhibition curve with a large enough effect; inconclusive means small, poorly fitted or top-dose-only effect, or another doubt; inactive means no such curve, though single readings can be large or run the other way. Many of the other results were omitted from the sample, so actives are more common in it than they were.
target: DNA polymerase eta (Homo sapiens) (UniProt Q9Y253); test: qHTS for Inhibitors of Polymerase Eta; conditions: recombinant Pol eta, fluorescent DNA replication assay; series mostly up to 114 µM; activity change, negative = inhibition: at the top concentration
Description: The Y-family of DNA polymerases, such as Pol eta, are specifically involved in DNA repair. Pol eta copies undamaged DNA with a lower fidelity than other DNA-directed polymerases. However, it accurately replicates UV-damaged DNA; when thymine dimers are present, this polymerase inserts the complementary nucleotides in the newly synthesized DNA, thereby bypassing the lesion and suppressing the mutagenic effect of UV-induced DNA damage. […] Thus, while pol eta's (and most likely iota's) normal function is to protect humans against the deleterious consequences of DNA damage, under certain conditions they can have deleterious effects on human health. As a consequence, we propose to utilize a high throughput replication assay to identify small molecule inhibitors of pol eta. In a collaboration between the National Institute of Child Health & Human Development (NICHD) and NIH Chemical Genomics Center, a high-throughput, fluorescent screen was developed to screen the NIH Molecular Libraries Small Molecule Repository (MLSMR). This screen is used to identify inhibitors of pol eta. NIH Chemical Genomics Center [NCGC] NIH Molecular Libraries Probe Centers Network [MLPCN] MLPCN Grant: MH090825 Assay Submitter (PI): Roger Woodgate, NICHD)
Three microliters of reagents (buffer in column 3 and 4 as negative control and 10 nM Pol eta in columns 1, 2, and 5-48) were dispensed into a 1,536-well black solid-bottomed plate. Compounds (23 nL) were transferred via Kalypsys pin tool equipped with 1536-pin array. The plates were then incubated for 15 min at room temperature, and 1 µL substrate (50 nM final concentration) was added to start the reaction and kinetically read twice at 0 min and 10 min on the Viewlux reader
On the % scale 0 is the no-effect control and ±100 the full control effect; potency means the concentration at half of the fitted maximal effect.

Chain of DNA polymerase eta (Homo sapiens) (Q9Y253 whole entry, looked up): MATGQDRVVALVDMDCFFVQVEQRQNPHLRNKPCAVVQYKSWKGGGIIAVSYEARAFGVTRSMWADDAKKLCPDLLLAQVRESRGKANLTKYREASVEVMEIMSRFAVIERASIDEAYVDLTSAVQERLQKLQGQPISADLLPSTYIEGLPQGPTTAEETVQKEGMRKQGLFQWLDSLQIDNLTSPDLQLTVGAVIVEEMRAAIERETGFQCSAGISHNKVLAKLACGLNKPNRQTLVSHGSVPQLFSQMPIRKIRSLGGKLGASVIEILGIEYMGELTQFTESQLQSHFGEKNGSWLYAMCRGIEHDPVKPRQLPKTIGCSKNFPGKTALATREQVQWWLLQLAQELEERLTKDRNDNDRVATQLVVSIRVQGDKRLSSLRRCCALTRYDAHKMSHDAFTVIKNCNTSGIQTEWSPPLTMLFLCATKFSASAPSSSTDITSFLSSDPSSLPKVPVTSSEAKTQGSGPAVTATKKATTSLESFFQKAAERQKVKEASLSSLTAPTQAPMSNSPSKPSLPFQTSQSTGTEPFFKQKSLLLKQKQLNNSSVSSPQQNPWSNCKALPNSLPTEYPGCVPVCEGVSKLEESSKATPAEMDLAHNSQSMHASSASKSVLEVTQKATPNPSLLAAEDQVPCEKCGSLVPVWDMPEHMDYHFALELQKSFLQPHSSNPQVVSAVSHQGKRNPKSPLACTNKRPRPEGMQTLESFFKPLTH

Compound | activity change, negative = inhibition | Potency
Cc1ccc2nc(COc3ccc(NC(=O)COc4ccccc4F)cc3)cc(=O)n2c1 | -15.3% (inactive) | 
CN(CCOc1ccccc1)C(=O)c1cc(-c2ccco2)nc2ccccc12 |  | 25.1 µM (active)
COc1ccc(CCNc2ncnc3onc(-c4ccc(Cl)cc4)c23)c(OC)c1 | -16.4% (inactive) | 
COc1cc(CCC(=O)OCC(=O)Nc2cccc(S(N)(=O)=O)c2)cc(OC)c1OC | -22.8% (inactive) | 
CCOC(=O)Cc1csc(SCc2cc(=O)oc3cc(O)ccc23)n1 | -16.5% (inactive) | 
COCCN(Cc1ccco1)C(=O)Cn1ncc2c([nH]c3ccccc32)c1=O | -3.2% (inactive) | 
O=C(NCc1ccccc1)c1cc(-c2cccc(Cl)c2)on1 | 1.32% (inactive) | 
CCn1c2ccccc2c2nnc(N3CCN(c4cc(C)ccc4C)CC3)nc21 | 12.8% (inactive) | 
O=C(COC(=O)c1cc(S(=O)(=O)N2CCOCC2)ccc1Cl)NCCc1ccccc1 | -21.4% (inactive) | 
O=C(CSc1nnc(-c2ccncc2)n1-c1ccccc1)Nc1ccc(Cl)c(Cl)c1 | 1.86% (inactive) | 
O=C(CS(=O)(=O)c1cccc2nsnc12)N1CCN(c2cccc(Cl)c2)CC1 | -10.8% (inactive) | 
Cc1csc(SCC(=O)Nc2sccc2C#N)n1 |  | 79.4 µM (active)
COc1ccccc1-c1nnc(C2CCN(C(=O)c3ccc(Cl)cc3)CC2)o1 | -19.5% (inactive) | 
O=[N+]([O-])c1cc(Cl)cc(/C=N/NC(=S)Nc2cc(S(=O)(=O)N3CCOCC3)ccc2Cl)c1O |  | 50.1 µM (active)
CN(c1ccccc1)S(=O)(=O)c1ccc(Cl)c(C(=O)OCC(=O)NCc2ccco2)c1 |  | 31.6 µM (active)
O=C(CCCOc1ccccc1)Nc1cccc(C(=O)O)c1 | -9.42% (inactive) | 
COc1ccc(C)cc1NC(=O)CN1c2cccc3cccc(c23)S1(=O)=O | -8.64% (inactive) | 
Cc1cc(OC(C)C(=O)Nc2ccc(S(=O)(=O)Nc3onc(C)c3C)cc2)cc(C)c1Cl (centres undefined) | -12.1% (inactive) | 
CCCCSc1ncnc2c1sc1nc(N3CCOCC3)c3c(c12)CCCC3 | -16% (inactive) | 
CCOc1ccc(-c2nonc2NC(=O)c2oc3ccc(C)cc3c2C)cc1OCC | -1.76% (inactive) | 
COc1ccc(S(=O)(=O)c2c(Nc3ccc(C)cc3)sc(C(=O)c3ccc(C)cc3)c2N)cc1 | -1.29% (inactive) | 
COc1ccc(Cn2c(C(=O)O)c(CNCCc3cccs3)c3ccc(OC)cc32)cc1 | -16.6% (inactive) | 
O=C(COC(=O)c1ccccc1O)NCc1ccco1 |  | 79.4 µM (active)
Cc1ccc2oc(=O)c3cnn(CC(=O)N4CCN(c5cccc(Cl)c5)CC4)c3c2c1 | -17.3% (inactive) | 
COCCn1c(CCC(=O)Nc2cc(C)ccc2C)nc2cccnc21 | -13.2% (inactive) | 

Compound | activity change, negative = inhibition | Potency
Cc1ccc(C)c2c1cc(C)c1nnc(SCC(=O)Nc3cccc(C(=O)O)c3)n12 | -10.7% (inactive) | 
Cc1ccc(C(=O)NCCSc2c(C)[nH]c3ccccc23)cc1C | -23.4% (inactive) | 
CCSC1=C(C#N)C(=O)n2c1cc1c2CCCC1 |  | 12.6 µM (active)
COc1ccc(CNC(=O)c2ccc3c(c2)nc2n3CCOC2)c(OC)c1 | -11.4% (inactive) | 
Cc1ccc(S(=O)(=O)/N=S(\C)C(C)C)cc1 (centres undefined) | -17.2% (inactive) | 
CCOc1ccc(N(CC)S(=O)(=O)N2CCCC(C(=O)NCc3ccc(Cl)cc3)C2)cc1 (centres undefined) | -12.2% (inactive) | 
N#Cc1ccccc1CN1C(=O)S/C(=C/c2cccn2-c2cccc(C(=O)O)c2)C1=O |  | 3.16 µM (active)
O=C(CSCc1cnn(-c2ccccc2)c1-n1cccc1)NCc1ccc(Cl)cc1 | -15.8% (inactive) | 
CC(C)CN(CC(C)C)C(=O)CN1c2cccc3cccc(c23)S1(=O)=O | -9.58% (inactive) | 
COc1ccc(NC(=O)CSc2nc3ccccc3[nH]2)cc1 | -14.9% (inactive) | 
CC(=O)c1ccc(NC(=O)CSc2nc(-c3ccccc3F)nc3c2c(=O)n(C)c(=O)n3C)cc1 | 0.181% (inactive) | 
COc1ccc(-c2nc3ccc(C(=O)NCc4ccc(C)cc4)cc3nc2-c2ccc(OC)cc2)cc1 | -17.2% (inactive) | 
Cc1ccccc1Nc1nn2c(=O)c3ccc(C(=O)NCCc4ccc(Cl)cc4)cc3nc2s1 | 3.84% (inactive) | 
Cc1ccc(-c2nc(SCc3ccc(Br)cc3)n3[nH]c(=O)cc3n2)cc1 |  | 20 µM (active)
Cc1nc(C)c(-c2nnc(-c3cccc(S(=O)(=O)N(C)C)c3)o2)cc1C(=O)NN | -1.81% (inactive) | 
NC1CCN(O)C1=O (centres undefined) | -4.61% [at 57.1 µM] (inactive) | 
CCOc1cc(C2c3c(-c4ccc(Br)cc4)n[nH]c3C(=O)N2c2ccc(Cl)cc2)ccc1O (centres undefined) | -27.5% (inactive) | 
CCOc1ccccc1C(=O)NCC(c1ccc(N(C)C)cc1)N1CCCC1 (centres undefined) | -10.3% (inactive) | 
Cc1cc(C)cc(NS(=O)(=O)c2ccc3[nH]cc(C(=O)N4CCCCC4)c(=O)c3c2)c1 | -10.1% (inactive) | 
Cc1ccc(CNC(=O)CSC2=Nc3ccccc3C3=NC(C)C(=O)N23)cc1 (centres undefined) | -3.8% (inactive) | 
CCOc1ccc(NC(=O)C(C)N2C(=O)c3ccccc3C2=O)cc1 (centres undefined) | -1.82% (inactive) | 
Cc1ccc(NC(=O)CSc2nc3c([nH]c4ccccc43)c(=O)n2-c2ccccc2)cc1Cl | 2.47% (inactive) | 
CC1CCN(c2nc3ccc(C(=O)N4CCN(c5ccccc5)CC4)cc3s2)CC1 | -14.8% (inactive) | 
COc1ccc(C(=O)CSc2c(C(C)C)cnc3c2c(=O)n(C)c(=O)n3C)cc1 | -12.1% (inactive) | 
